# Measured values as given in PubChem BioAssay (EPA / NIEHS).
# Activity calls are given as the source filed them. The calls were made as follows: active = hit-call score of the fitted dose curve at least 0.9, where 1 is the maximum; inactive = score below 0.9.
# Target: CCAAT/enhancer-binding protein beta (Homo sapiens) (UniProt P17676)
# Assay: ATG_C_EBP_CIS: Attagene CIS-FACTORIAL HepG2 Assay for human CCAAT/Enhancer Binding Protein (C/EBP) beta (AID 2282927)
# Conditions: HepG2 Attagene cis-factorial transcription factor reporter; actives raise or lower the signal
# Method in brief: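 Endogenous C/EBPb-driven reporter transcripts measured in transfected human HepG2 cells at 24 h via RT-PCR and capillary electrophoresis of labelled fragments. Activity fitted in both directions relative to DMSO baseline.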
# CCAAT/enhancer-binding protein beta (Homo sapiens), sequence (P17676 whole entry, looked up): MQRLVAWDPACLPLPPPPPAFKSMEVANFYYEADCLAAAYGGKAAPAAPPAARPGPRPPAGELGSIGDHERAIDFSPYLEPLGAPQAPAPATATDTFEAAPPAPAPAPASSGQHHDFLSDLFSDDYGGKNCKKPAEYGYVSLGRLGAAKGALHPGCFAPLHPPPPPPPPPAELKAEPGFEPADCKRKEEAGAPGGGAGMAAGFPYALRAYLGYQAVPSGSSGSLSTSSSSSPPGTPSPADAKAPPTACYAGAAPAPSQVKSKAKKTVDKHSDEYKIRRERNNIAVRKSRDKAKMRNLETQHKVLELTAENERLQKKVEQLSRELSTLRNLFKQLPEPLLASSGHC
Compound,outcome,AC50
CCCCCCCCCCCC#N,inactive,–
O=C(NC(=O)c1c(F)cccc1F)Nc1ccc(Oc2ccc(C(F)(F)F)cc2Cl)cc1F,inactive,–
CC1CCCC1.[C-]#[O+].[C-]#[O+].[C-]#[O+].[Mn],inactive,–
CCCCNP(N)(N)=S,inactive,–
CC(=O)C=Cc1ccccc1,–,100 µM (active)
CCC(=O)c1ccc(Cl)cc1,inactive,–
Nc1ccccc1C(=O)Oc1ccc2ccccc2c1,inactive,–
C=CC(=O)OC,inactive,–
CC(C)CCCCCCCOC(=O)c1ccccc1C(=O)OCCCCCCCC(C)C,inactive,–
N#CCNCC#N,inactive,–
CN(C)N,inactive,–
CN1C[C@H](C(=O)N[C@]2(C)O[C@@]3(O)[C@@H]4CCCN4C(=O)[C@H](Cc4ccccc4)N3C2=O)C=C2c3cccc4[nH]cc(c34)C[C@H]21,inactive,–
O=[N+]([O-])C=Cc1ccccc1,inactive,–
Nc1ccc(Cl)c(Cl)c1,inactive,–
CCCCOP(=O)(O)OCCCC,inactive,–
O=C(O)CCl,inactive,–
CC(O)CN(CC(C)O)CC(C)O (centres undefined),inactive,–
Nc1cc(Cl)cc(Cl)c1,inactive,–
O=[N+]([O-])c1ccc(Cl)cc1,inactive,–

Compound,outcome,AC50
Cc1ccc(C)c2ccccc12,inactive,–
C=CCO,inactive,–
COC(=O)COc1ccc(Cl)cc1Cl,inactive,–
[CH3][Sn]([Cl])([Cl])[Cl],inactive,–
CC(=O)c1cc2c(cc1C)C(C)(C)C(C)CC2(C)C (centres undefined),–,108 µM (active)
Nc1ccc(-c2ccc(N)c(N)c2)cc1N,inactive,–
c1cc(OCC2CO2)ccc1Cc1ccc(OCC2CO2)cc1 (centres undefined),inactive,–
C=CC(=O)OCCCCOC(=O)C=C,–,168 µM (active)
c1ccc2c(c1)CCCC2,inactive,–
CCOC(=O)C1OC1(C)c1ccccc1 (centres undefined),inactive,–
[Cl][Sb]([Cl])[Cl],inactive,–
COc1ncc(F)c2nc(S(=O)(=O)Nc3c(F)cccc3F)nn12,inactive,–
CC(C)[C@@H](C(=O)O[C@@H](C#N)c1cccc(Oc2ccccc2)c1)c1ccc(Cl)cc1,inactive,–
C[C@]12CC[C@H]3[C@@H](CC[C@@]45O[C@@H]4C(O)=C(C#N)C[C@]35C)[C@@H]1CC[C@@H]2O,inactive,–
O=[N+]([O-])c1cc([N+](=O)[O-])c2ccccc2c1,inactive,–
O=C(O)C(Br)Br,inactive,–
C=CC(=O)OCCO,–,123 µM (active)
CCCCCCCCCCCCCCCC[N+](C)(C)C,–,24.1 µM (active)

# Tested on: not listed separately
# Assay: ATG_CMV_CIS: Attagene CIS-FACTORIAL HepG2 Assay for human CMV (Internal Marker) (AID 2282928);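 also: endpoint acts as a background internal control marker rather than a target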
# Conditions: HepG2 CMV promoter reporter, transcription factor profiling; actives raise or lower the signal
# Method in brief: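 Bidirectional fits against DMSO are applied to reporter mRNA, read by RT-PCR with capillary electrophoresis, from HepG2 cells exposed 24 h. The endpoint serves as an internal CMV background marker within the cis-factorial reporter panel.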
Compound,AC50,outcome
CCCCCCCCCCCC#N,103 µM (active),–
O=C(NC(=O)c1c(F)cccc1F)Nc1ccc(Oc2ccc(C(F)(F)F)cc2Cl)cc1F,4.11 µM (active),–
CC1CCCC1.[C-]#[O+].[C-]#[O+].[C-]#[O+].[Mn],–,inactive
CCCCNP(N)(N)=S,–,inactive
CC(=O)C=Cc1ccccc1,128 µM (active),–
CCC(=O)c1ccc(Cl)cc1,–,inactive
Nc1ccccc1C(=O)Oc1ccc2ccccc2c1,77 µM (active),–
C=CC(=O)OC,–,inactive
CC(C)CCCCCCCOC(=O)c1ccccc1C(=O)OCCCCCCCC(C)C,–,inactive
N#CCNCC#N,–,inactive
CN(C)N,–,inactive
CN1C[C@H](C(=O)N[C@]2(C)O[C@@]3(O)[C@@H]4CCCN4C(=O)[C@H](Cc4ccccc4)N3C2=O)C=C2c3cccc4[nH]cc(c34)C[C@H]21,–,inactive
O=[N+]([O-])C=Cc1ccccc1,–,inactive
Nc1ccc(Cl)c(Cl)c1,–,inactive
CCCCOP(=O)(O)OCCCC,–,inactive
O=C(O)CCl,–,inactive
CC(O)CN(CC(C)O)CC(C)O (centres undefined),–,inactive
Nc1cc(Cl)cc(Cl)c1,–,inactive
O=[N+]([O-])c1ccc(Cl)cc1,–,inactive

Compound,AC50,outcome
Cc1ccc(C)c2ccccc12,–,inactive
C=CCO,–,inactive
COC(=O)COc1ccc(Cl)cc1Cl,–,inactive
[CH3][Sn]([Cl])([Cl])[Cl],–,inactive
CC(=O)c1cc2c(cc1C)C(C)(C)C(C)CC2(C)C (centres undefined),28.1 µM (active),–
Nc1ccc(-c2ccc(N)c(N)c2)cc1N,–,inactive
c1cc(OCC2CO2)ccc1Cc1ccc(OCC2CO2)cc1 (centres undefined),49.6 µM (active),–
C=CC(=O)OCCCCOC(=O)C=C,74 µM (active),–
c1ccc2c(c1)CCCC2,–,inactive
CCOC(=O)C1OC1(C)c1ccccc1 (centres undefined),–,inactive
[Cl][Sb]([Cl])[Cl],–,inactive
COc1ncc(F)c2nc(S(=O)(=O)Nc3c(F)cccc3F)nn12,–,inactive
CC(C)[C@@H](C(=O)O[C@@H](C#N)c1cccc(Oc2ccccc2)c1)c1ccc(Cl)cc1,–,inactive
C[C@]12CC[C@H]3[C@@H](CC[C@@]45O[C@@H]4C(O)=C(C#N)C[C@]35C)[C@@H]1CC[C@@H]2O,100 µM (active),–
O=[N+]([O-])c1cc([N+](=O)[O-])c2ccccc2c1,23.5 µM (active),–
O=C(O)C(Br)Br,–,inactive
C=CC(=O)OCCO,–,inactive
CCCCCCCCCCCCCCCC[N+](C)(C)C,48.9 µM (active),–

# Tested on: not listed separately
# Assay: ATG_DR4_LXR_CIS: Attagene CIS-FACTORIAL HepG2 Assay for human Liver X Receptor (LXR), DR4 submotif (AID 2282929)
# Conditions: HepG2 Attagene DR4 cis-reporter, mRNA transcription; actives raise or lower the signal
# Method in brief: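 Fluorescence intensity of labelled reporter cDNA fragments, separated by capillary electrophoresis, gives the signal. HepG2 cells bearing cis-regulated reporter constructs were treated 24 h; activity fitted bidirectionally relative to DMSO negative control.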
Compound,AC50,outcome
CCCCCCCCCCCC#N,148 µM (active),–
CC1CCCC1.[C-]#[O+].[C-]#[O+].[C-]#[O+].[Mn],–,inactive
CCCCNP(N)(N)=S,–,inactive
CC(=O)C=Cc1ccccc1,–,inactive
CCC(=O)c1ccc(Cl)cc1,–,inactive
Nc1ccccc1C(=O)Oc1ccc2ccccc2c1,63.9 µM (active),–
CC(C)CCCCCCCOC(=O)c1ccccc1C(=O)OCCCCCCCC(C)C,–,inactive
CN(C)N,–,inactive
CN1C[C@H](C(=O)N[C@]2(C)O[C@@]3(O)[C@@H]4CCCN4C(=O)[C@H](Cc4ccccc4)N3C2=O)C=C2c3cccc4[nH]cc(c34)C[C@H]21,–,inactive
O=[N+]([O-])C=Cc1ccccc1,29.6 µM (active),–
CCCCOP(=O)(O)OCCCC,–,inactive
O=C(O)CCl,–,inactive
CC(O)CN(CC(C)O)CC(C)O (centres undefined),–,inactive
Nc1cc(Cl)cc(Cl)c1,–,inactive
O=[N+]([O-])c1ccc(Cl)cc1,–,inactive
Cc1ccc(C)c2ccccc12,–,inactive
COC(=O)COc1ccc(Cl)cc1Cl,–,inactive
[CH3][Sn]([Cl])([Cl])[Cl],–,inactive
CC(=O)c1cc2c(cc1C)C(C)(C)C(C)CC2(C)C (centres undefined),26.1 µM (active),–
C=CC(=O)OCCCCOC(=O)C=C,52.4 µM (active),–
COc1ncc(F)c2nc(S(=O)(=O)Nc3c(F)cccc3F)nn12,–,inactive
CC(C)[C@@H](C(=O)O[C@@H](C#N)c1cccc(Oc2ccccc2)c1)c1ccc(Cl)cc1,9.57 µM (active),–
C[C@]12CC[C@H]3[C@@H](CC[C@@]45O[C@@H]4C(O)=C(C#N)C[C@]35C)[C@@H]1CC[C@@H]2O,–,inactive
O=[N+]([O-])c1cc([N+](=O)[O-])c2ccccc2c1,–,inactive
C=CC(=O)OCCO,123 µM (active),–
